Reference: PubChem BioAssay
Active and inactive are the calls of the source.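 How the source made its calls, unless noted: active means inhibition above 20% together with a positive visual image hit; inconclusive means visual image hit but inhibition not above 20%; inactive means no visual image hit.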

Key:
[1] = inhibitors of TNFa-induced NFkB p65 translocation, primary screen, imaging, HUVEC, MLSMR starter and 10KST1 sets (AID 438); conditions: HUVEC TNFa-induced p65 nuclear translocation; cell count: measured here: nuclei count (cytotoxicity indicator), at 2.08 µM; inhibition: at 2 µM, stronger effect = higher value, 0% TNFa-plus-vehicle, 100% no-TNFa wells;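 further: compound added about 3h40 before a 20 min TNFalpha stimulation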;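 on inhibition: signal is the nuclear over cytoplasmic p65 intensity ratio per well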
[2] = inhibitors of mutant huntingtin aggregation, primary screen, imaging, exon1htt(103Q)mCFP cells, high-content imaging (AID 483;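 active means visual image review flags a hit and inhibition of aggregation exceeds 20%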;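 further: compound exposure lasted 3 days before fixation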;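 on nuclei count: percent of the per-plate median nuclei count of sample wells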); conditions: exon1htt(103Q)mCFP cell line, aggregate imaging, at 2 µM; inhibition of aggregation: stronger effect = higher value; nuclei count: measured here: cell count, toxicity
[3] = inhibitors of E-selectin induction by TNFa, primary screen, imaging, HUVEC, immunofluorescence, MLSMR starter and 10KST1 sets (AID 487;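 active means visually confirmed hit in the image check and inhibition above 20%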;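 on inhibition: signal is fraction of cell area covered by stained E-selectin grains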;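 on nuclei count: 100% = median nuclei count of all wells on the same plate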); conditions: HUVEC TNFalpha-induced E-selectin immunofluorescence imaging, at 2 µM; inhibition: stronger effect = higher value; nuclei count: measured here: cell number, toxicity
[4] = molecular target: Voltage-gated potassium channel subunit beta-2 (Rattus norvegicus) (UniProt P62483); experiment: KvBeta enzyme negative modulators, primary screen, biochemical, NADPH fluorescence (AID 622;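 active means fluorescence slope higher than the sample average by over 3 SD, cut at about -0.22 in these data, passing the limit was not always enough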;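 further: slope of raw intensity against log time taken from 70 to 1610 s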); conditions: recombinant KvBeta, 4-cyanobenzaldehyde reduction, at 10 µM, stronger effect = higher value
Sequence of Voltage-gated potassium channel subunit beta-2 (Rattus norvegicus) (P62483 whole entry, looked up): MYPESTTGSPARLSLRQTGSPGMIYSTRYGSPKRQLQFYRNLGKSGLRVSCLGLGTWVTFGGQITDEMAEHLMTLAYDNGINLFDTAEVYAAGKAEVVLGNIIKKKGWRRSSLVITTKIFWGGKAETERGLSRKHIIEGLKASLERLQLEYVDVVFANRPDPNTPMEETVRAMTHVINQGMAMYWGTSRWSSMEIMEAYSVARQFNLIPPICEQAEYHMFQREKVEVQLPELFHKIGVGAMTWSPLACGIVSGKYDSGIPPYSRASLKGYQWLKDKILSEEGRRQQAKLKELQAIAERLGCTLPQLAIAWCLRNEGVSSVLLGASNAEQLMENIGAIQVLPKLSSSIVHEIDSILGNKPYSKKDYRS

[5] = molecular target: Voltage-gated potassium channel subunit beta-2 (Rattus norvegicus) (UniProt P62483); experiment: KvBeta positive modulators, primary screen, biochemical, NADPH fluorescence (AID 623;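 active means NADPH fluorescence slope more negative than the mean of all samples by about 3 SD, 99.7% confidence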;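 further: fluorescence intensity change per second fitted from 20 to 320 s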); conditions: Recombinant KvBeta, NADPH fluorescence decrease slope, 10 min; at 10 µM; stronger effect = lower value
[6] = molecular target: Alpha-2C adrenergic receptor (Homo sapiens) (UniProt P18825); experiment: modulators of alpha2C/GIRK thallium flux, primary screen, cell-based, HEK293 alpha2C/GIRK1/2 (AID 624;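 active means fluorescence slope after compound addition differing from the mean of all screened samples at 99.7% confidence, in either direction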;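 further: slope of fluorescence ratio to pre-addition baseline per second over 15 to 24 s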); conditions: thallium flux BTC fluorescence, at 10 µM, actives lie on both sides
Sequence of Alpha-2C adrenergic receptor (Homo sapiens) (P18825 whole entry, looked up): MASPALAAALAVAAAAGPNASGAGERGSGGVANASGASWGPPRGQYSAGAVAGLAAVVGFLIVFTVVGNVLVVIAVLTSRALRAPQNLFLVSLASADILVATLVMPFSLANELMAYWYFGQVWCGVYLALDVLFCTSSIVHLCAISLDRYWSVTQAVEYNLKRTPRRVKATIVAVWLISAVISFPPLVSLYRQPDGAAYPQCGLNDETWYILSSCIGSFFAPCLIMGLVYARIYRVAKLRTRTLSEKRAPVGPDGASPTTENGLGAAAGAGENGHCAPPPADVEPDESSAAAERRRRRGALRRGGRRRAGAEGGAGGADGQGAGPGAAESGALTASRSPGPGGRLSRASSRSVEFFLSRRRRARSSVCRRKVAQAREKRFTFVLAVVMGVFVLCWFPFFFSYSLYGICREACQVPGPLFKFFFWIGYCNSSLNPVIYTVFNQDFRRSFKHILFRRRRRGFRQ

[7] = inhibitors of Sendai virus-induced IRF3 signaling, primary screen, TLR/RLR signaling modifier project, cell-based, Sendai virus stimulus, luciferase, 10K MLSCN set (AID 602276;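 active means inhibition at or above 50% at 10 µM; inactive means inhibition below 50%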;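 further: firefly luciferase from ISG56 promoter only with Renilla not read in this screen; 0% = Sendai virus plus DMSO and 100% = medium plus DMSO without virus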); conditions: HEK293 RL24 IRF3 luciferase reporter, at 10 µM, stronger effect = higher value
[8] = inhibitors of poly I:C-induced TLR3 signaling, primary screen, cell-based, poly I:C stimulus, luciferase, 10K MLSCN set (AID 602277;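 active means inhibition of the reporter signal at or above 50%; inactive means inhibition below 50%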); conditions: HEK293-TLR3 RL24 IRF3 luciferase reporter, at 10 µM, stronger effect = higher value

| Compound | cell count [1] | inhibition [1] | inhibition of aggregation [2] | nuclei count [2] [%] | inhibition [3] | nuclei count [3] [%] | fluorescence slope [4] | NADPH fluorescence slope [5] | slope [6] | inhibition [7] | inhibition [8] |
| --- | --- | --- | --- | --- | --- | --- | --- | --- | --- | --- | --- |
| COc1ccccc1CN1C(=S)SC(C)(C)C1NO (stereo not drawn) | 487 | 10.4% (inactive) | -2.9% (inactive) | 88.5 | 30.1% (inactive) | 105 | -0.499 (inactive) | -3.5e-05 (inactive) | 0.00451 (inactive) | 15.8% (inactive) | 21.5% (inactive) |
| Cc1ccnc(NC(=O)CCC(=O)N(CC(=O)NC(C)(C)C)C2CCCC2)c1 | 603 | 1.7% (inactive) | -6.2% (inactive) | 113 | -105% (inactive) | 89.5 | -0.638 (inactive) | -1.4e-05 (inactive) | 0.00587 (inactive) | 9.05% (inactive) | 9.79% (inactive) |
| O=C(O)c1cccn2c(=O)c3ccccc3nc12 | 799 | -2.3% (inactive) | -14.1% (inactive) | 84.3 | -19.6% (inactive) | 126 | -0.313 (inactive) | -2.6e-05 (inactive) | 0.0061 (inactive) | 8.6% (inactive) | 6.83% (inactive) |
| CCN(CCCNC(=O)C1CCN(S(=O)(=O)c2cccc3nonc23)CC1)Cc1ccccc1 | 297 | 16.9% (inactive) | 14.3% (inactive) | 92.7 | -72.5% (inactive) | 110 | -0.43 (inactive) | -4.9e-05 (inactive) | 0.00388 (inactive) | 13.3% (inactive) | 29.8% (inactive) |
| O=C(OCC(=O)N1CCc2ccccc21)C1=COCCO1 | 341 | -3.1% (inactive) | 8.9% (inactive) | 86.5 | -37% (inactive) | 113 | -0.633 (inactive) | -7.8e-06 (inactive) | 0.00715 (inactive) | -12.3% (inactive) | -46.6% (inactive) |
| O=S(=O)(c1ccc2c(c1)OCCO2)N1CCN(Cc2ccc3c(c2)OCO3)CC1 | 632 | 1.9% (inactive) | 0.7% (inactive) | 100 | -24.5% (inactive) | 113 | -0.345 (inactive) | -5.1e-05 (inactive) | 0.00449 (inactive) | 9.49% (inactive) | 25.6% (inactive) |
| Cc1c(NC(=O)c2noc3c2CCc2ccccc2-3)c(=O)n(-c2ccccc2)n1C | 620 | -3.4% (inactive) | -4.3% (inactive) | 110 | -79.6% (inactive) | 116 | -0.474 (inactive) | 2.6e-05 (inactive) | 0.0062 (inactive) | 2.37% (inactive) | -5.2% (inactive) |
| Cc1cnc(SCCc2ccncc2)nc1C | 650 | -17% (inactive) | -22.1% (inactive) | 116 | -103% (inactive) | 101 | -0.278 (inactive) | -1.1e-05 (inactive) | 0.00606 (inactive) | 6.48% (inactive) | -3.71% (inactive) |
| CCOc1ccccc1N(C(=O)Cn1nnnc1-c1ccc(C)o1)C(CC)C(=O)NC(C)(C)C (stereo not drawn) | 663 | 1.6% (inactive) | -4.4% (inactive) | 111 | -61.8% (inactive) | 89.5 | -0.531 (inactive) | -6.1e-06 (inactive) | 0.00561 (inactive) | -5.79% (inactive) | 11.2% (inactive) |
| Cc1ccc(C2c3sc(=O)[nH]c3SC3C(=O)NC(=O)C32)cc1 (stereo not drawn) | 401 | 6.1% (inactive) | 11.3% (inactive) | 88.3 | -18% (inactive) | 99.5 | -0.558 (inactive) | -2.2e-05 (inactive) | 0.00486 (inactive) | 1.16% (inactive) | 58.9% (active) |
| COc1ccc2[nH]c(=O)c(CN(CC3CCCO3)C(=O)Nc3ccc(F)cc3)cc2c1 (stereo not drawn) | 621 | 3% (inactive) | 12.1% (inactive) | 95.3 | -38.1% (inactive) | 114 | -0.512 (inactive) | 7.8e-06 (inactive) | 0.00737 (inactive) | -18.3% (inactive) | -13.3% (inactive) |
| O=C(Nc1ccccc1)c1cnc2n(c1=O)CCS2 | 734 | -18.7% (inactive) | 11.2% (inactive) | 106 | -25.4% (inactive) | 121 | -0.517 (inactive) | -3.2e-05 (inactive) | 0.0079 (inactive) | -16.4% (inactive) | -44.7% (inactive) |
| CC(CCc1ccccc1)NCc1ccncc1 (stereo not drawn) | 564 | 3% (inactive) | -1.8% (inactive) | 109 | -75.4% (inactive) | 130 | -0.409 (inactive) | -1.4e-05 (inactive) | 0.00748 (inactive) | 12.9% (inactive) | 23.5% (inactive) |
| CCOC(=O)/C=C1\CC(=O)Nc2nonc2N1 | 330 | -3.4% (inactive) | 2% (inactive) | 105 | -22.6% (inactive) | 118 | -0.507 (inactive) | -6.7e-05 (inactive) | 0.00414 (inactive) | 22% (inactive) | 21.4% (inactive) |
| CC(=O)n1cc(-c2ccncc2)c2ccccc21 | 474 | -5% (inactive) | 22.9% (inactive) | 69.3 | -74.9% (inactive) | 106 | -0.57 (inactive) | -1.3e-05 (inactive) | 0.00696 (inactive) | -5.39% (inactive) | 11.5% (inactive) |
| COCCOC(=O)C1=C(C)NC(=O)CC1c1cc2c(cc1Br)OCO2 (stereo not drawn) | 424 | 4.1% (inactive) | 16.1% (inactive) | 104 | -12.8% (inactive) | 95.1 | -0.395 (inactive) | -2.8e-05 (inactive) | 0.0043 (inactive) | 17.3% (inactive) | 16.1% (inactive) |
| COc1ccc(CN(CC(=O)NCc2ccco2)C(=O)CCC(=O)Nc2nccs2)cc1 | 438 | 3.6% (inactive) | -4.3% (inactive) | 102 | -24.4% (inactive) | 114 | -0.403 (inactive) | -3.8e-05 (inactive) | 0.00588 (inactive) | 11.3% (inactive) | 12.7% (inactive) |
| CCCCn1nnc(NC(=O)Cc2ccc(Cl)cc2)n1 | 618 | 7.7% (inactive) | 23.9% (inactive) | 91.6 | -66% (inactive) | 106 | -0.44 (inactive) | -6.8e-05 (inactive) | 0.00393 (inactive) | 1.51% (inactive) | 19.5% (inactive) |
| COc1cc(C(=O)Nc2ccc(-n3cnnn3)c(C)c2)cc(OC)c1OC | 302 | 5.8% (inactive) | 11.6% (inactive) | 90 | -94.5% (inactive) | 149 | -0.617 (inactive) | 3e-06 (inactive) | 0.00564 (inactive) | -0.467% (inactive) | 20.8% (inactive) |
| COc1ccc(C2CC(c3ccc(OC)cc3)n3nc(N)nc3N2)cc1 (stereo not drawn) | 595 | 6.1% (inactive) | -5.1% (inactive) | 99.7 | 28.5% (inactive) | 102 | -0.595 (inactive) | -3.1e-05 (inactive) | 0.00691 (inactive) | 6.72% (inactive) | 20.7% (inactive) |
| COc1ccc(-c2[nH]c(-c3cccc(OC)c3)nc2SCC(=O)NCc2ccco2)cc1 | 672 | 10.5% (inactive) | 5.3% (inactive) | 102 | -5.4% (inactive) | 124 | -0.484 (inactive) | -1.7e-05 (inactive) | 0.00547 (inactive) | 10.3% (inactive) | 4.41% (inactive) |
| CNC(=O)CSc1nnc(-c2cc3c(C)nn(-c4ccccc4)c3s2)n1C | 428 | 4.3% (inactive) | 2.8% (inactive) | 74.6 | -35.6% (inactive) | 118 | -0.405 (inactive) | 4.5e-05 (inactive) | 0.00659 (inactive) | -6.24% (inactive) | -6.6% (inactive) |
| N#Cc1c(/N=C/c2cccs2)sc2c1CCCCC2 | 636 | -14.8% (inactive) | -34.1% (inactive) | 127 | -14.2% (inactive) | 127 | -0.598 (inactive) | -2.1e-05 (inactive) | 0.0029 (inactive) | 30.4% (inactive) | -5.24% (inactive) |
| Cc1ccccc1OCCn1c(=O)oc2ccccc21 | 316 | -4.7% (inactive) | -1.9% (inactive) | 144 | -43.9% (inactive) | 128 | -0.353 (inactive) | -8e-06 (inactive) | 0.00518 (inactive) | 5.52% (inactive) | -6.56% (inactive) |
| COc1ccccc1Oc1coc2c(CN3CCN(C)CC3)c(O)ccc2c1=O | 541 | -0.5% (inactive) | -8.8% (inactive) | 107 | -12.9% (inactive) | 89.1 | -0.0185 (active) | 7e-06 (inactive) | 0.00281 (inactive) | 11.8% (inactive) | 34.8% (inactive) |
| CC(C)n1c(CN2CCN(C)CC2)nc2c1c(=O)n(C)c(=O)n2C | 600 | -5.3% (inactive) | 0.5% (inactive) | 103 | -24.8% (inactive) | 118 | -0.488 (inactive) | -4.5e-05 (inactive) | 0.00573 (inactive) | 22.2% (inactive) | 22.9% (inactive) |
| CCN(CC)CCOc1cccc(C(C)C)c1 | 657 | -5.3% (inactive) | -2.7% (inactive) | 104 | 1.1% (inactive) | 76.3 | -0.393 (inactive) | -7.6e-05 (inactive) | 0.00629 (inactive) | 6.62% (inactive) | 13.5% (inactive) |
| CCOc1ccc(-c2nc(C#N)c(N3CCCCCC3)o2)cc1 | 759 | 6% (inactive) | 11.5% (inactive) | 110 | -122% (inactive) | 114 | -0.579 (inactive) | -1.9e-05 (inactive) | 0.0066 (inactive) | -2.19% (inactive) | 4.25% (inactive) |
